# Tgondii IFNg: blocks Toxoplasma gondii growth in the presence of IFN-gamma. Toxoplasma gondii growth in IFN-gamma-treated host cells; stronger effect = lower value. activity change, negative = inhibition, % (concentration not given with the values). 3.8% of 69,000 active; in the data active = activity change below about -70%, passing the limit was not always enough;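 also: host cells are HeLa cells infected with Toxoplasma gondii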
# Hits are given with their value; 0 = inactive. This excerpt belongs to a sample that is enriched for hits.
SMILES,Tgondii IFNg
C=CCNc1c(C(=O)OC)c(=O)[nH]c2ccc(F)cc12,0
CCOC(=O)c1ccc(NC(=O)NCC(c2cccnc2)c2cn(C)c3ccccc23)cc1 (centres undefined),0
Cc1ccc(N2CCC(N3CCn4cncc4C3)CC2)cc1Cl,0
COc1ccc2[nH]c3c(c2c1)CCNC31C(=O)N(CCC(C)C)c2ccccc21 (centres undefined),0
O=C(Nc1cccnc1)c1cc(-c2cnc(N3CCCC3)nc2)cn1CC1CC1,0
CC(=O)N1CCC2(CC1)NCCn1c(-c3ccnn3C)cnc12,0
CCN1C(=O)COc2cc3c(cc21)C(c1ccncc1F)CC(=O)N3 (centres undefined),0
O=C(/C=C/c1ccc2c(c1)OCO2)N1CCCCC1,0
Cc1nn(C)c(C)c1CNC(=O)Nc1csc2ccccc12,0
Cc1cc2c(cc1C(=O)N1CCCC3(CNC(=O)O3)C1)OCCO2 (centres undefined),0
Cc1ccc(S(=O)(=O)N(C)C[C@H]2OCCCC[C@H](C)Oc3ccc(NC(=O)c4ccncc4)cc3C(=O)N([C@@H](C)CO)C[C@@H]2C)cc1,-98
CCOC(=O)c1c(C)nc2ccc(Cl)cc2c1-c1ccccc1,0
Cc1cccc(NC(=O)c2cc(-c3cnc(N4CCOCC4)nc3)cn2CC2CC2)c1,-79.7
O=C(NC(=O)c1ccc(C(F)(F)F)cc1)NN1CCCCCC1,-77
Cc1cc(C(F)(F)F)nc(C2COCCN2)n1 (centres undefined),0
CC(C)n1cnc2c(NCC3CC3)nc(C3CCN(C(=O)c4cccc(F)c4F)CC3)cc21,0
COc1ccc2c(c1)CCc1c-2nc2ccccc2c1N1CCOCC1,-98
O=C1CC(c2ccccc2)=NN1c1ccccc1,0
NCC1Cc2c(ccc3cc(-c4ccncc4)ccc23)O1 (centres undefined),-86
CN(C)C1COC2(CCN(S(=O)(=O)C3CC3)CC2)C1 (centres undefined),0
CCc1ccc(S(=O)(=O)N2CCC3(CC2)c2cccn2-c2ccc(C)cc2N3CC)cc1,0
O=C(c1n[nH]c2c1CCC2)N1C[C@@H]2[C@@H]3CC[C@@H](C3)[C@@H]2C1,0
Clc1ccc(SCc2csc(-c3ccno3)n2)cc1,0
COC(=O)c1cnc(Sc2ccc(Cl)cc2)nc1C(F)(F)F,-101
O=C1c2ccccc2-c2c1c1ccccc1c(=O)n2Cc1ccc2c(c1)OCO2,0
SMILES,Tgondii IFNg
CN1CCN(c2ccc(NC(=O)Nc3ccc(C(F)(F)F)cc3)cc2)CC1,0
COc1cc2c(cc1C1CC(=O)Nc3c1c(C(C)C)nn3C)CCC2 (centres undefined),0
Cc1ccc(-c2nc3c(s2)CN(S(=O)(=O)c2ccc(C)c(C)c2)CC3)cc1,0
CC(=O)Nc1ccc(OCc2ncc(C(F)(F)F)cc2Cl)cc1,0
CC/C(=C(\c1ccccc1)c1ccc(OCCN(C)C)cc1)c1ccccc1,0
COCCNC(=O)c1ccc(-c2nc(CN3CCc4ccccc43)c(C)o2)cc1,0
O=C(CN1CCCC1Cn1cccn1)Nc1nc2c(s1)CCCC2 (centres undefined),-78
O=C(CCC1N=C2c3ccccc3N=C(SCc3cc(=O)n4cc(Cl)ccc4n3)N2C1=O)NCc1cccs1 (centres undefined),0
CCOc1ccc2[nH]c(=O)c(CN3CCCN(C(=O)C4CC4)CC3)cc2c1,-83
CN(C)c1ncc2c(n1)[C@H]1CN(C(=O)c3ccccc3)C[C@@H]1S(=O)(=O)C2,0
COc1ccc2c(c1)NC1(CCN(S(=O)(=O)c3cc(C)ccc3C)CC1)c1cccn1-2,0
O=C(Nc1ccc(F)cc1)c1c(O)c2ccccc2n(-c2ccccc2)c1=O,0
c1ccc(C(c2ccccc2)N2CCN(c3nnnn3-c3ccccc3)CC2)cc1,0
Cc1nn(-c2ccc3ccccc3n2)c2c1C(=O)CC(C)(C)C2,-95
CN1CCN(c2ncnc3ccc(-c4cccc5[nH]ccc45)cc23)CC1,-76.0
Cc1nc(SCc2c(Cl)cccc2Cl)[nH]c(=O)c1CN1CCCCC1,0
NC(=O)CN1CCOCCOCCN(CC(N)=O)CCOCC1,-71
CC(C)NC(=O)c1ccc2ncnc(N3CCCCC3)c2c1,0
O=C(O)CCc1ccc(NCc2cccc(Oc3ccccc3)c2)cc1,0
O=S(=O)(c1ccccc1)N1CCC2(CCCN2Cc2cccc(F)c2)C1 (centres undefined),0
CCOc1ccccc1-c1nc(Cn2ccn3nc(-c4ccc5c(c4)OCO5)cc3c2=O)c(C)o1,0
CO[C@H]1CN(C)C(=O)c2cc(NC(=O)c3cccc(F)c3)ccc2OC[C@@H](C)N(C)C[C@H]1C,0
COc1nn(C)c2c1CCCN(S(=O)(=O)c1cccc(C)c1)C2,0
CN1CCN(C2=Nc3cc(F)ccc3Cc3ccccc32)CC1,0
C[C@@H]1CCCCO[C@@H](CN(C)C(=O)C2CCCCC2)[C@H](C)CN([C@H](C)CO)C(=O)c2cc(NS(=O)(=O)c3ccccc3)ccc2O1,0
SMILES,Tgondii IFNg
O=C(c1cccc(F)c1)N1CCC(c2nc3ccc(N4CCCC4)cn3n2)CC1,0
C[C@@H]1CN([C@H](C)CO)C(=O)c2cccc(NC(=O)C3CCOCC3)c2O[C@@H]1CN(C)C(=O)Nc1cccc2ccccc12,0
O=C(NCCN1CCNC1=O)c1cn(Cc2ccccc2C(F)(F)F)nn1,0
N[C@@H](CCC(=O)N[C@@H](CS[NH2+][O-])C(=O)NCC(=O)O)C(=O)O,0
Cc1ccc(NC(=O)Nc2ccc(OCc3ccccc3)cc2)cc1NS(C)(=O)=O,0
Clc1cccc(-c2nnc(-c3nc(NCc4ccco4)c4ccccc4n3)o2)c1,0
CCOc1ccc(CCNC(=O)c2nc(N3CCCC3)c3ccccc3n2)cc1OCC,0
O=c1ncn(Cc2ccccn2)cc1-c1ccccc1,0
COc1cccc(-c2ccc3c(c2)O[C@H](CN(C)Cc2cccnc2)[C@@H](C)CN([C@H](C)CO)S3(=O)=O)c1,-97
CCCN1C(=O)C2(NCCc3c2[nH]c2ccc(OC)cc32)c2cc(Br)ccc21 (centres undefined),0
COc1ccccc1N1CCN(C(=O)CN2C(=O)CCc3cc(Br)ccc32)CC1,0
Cc1ccccc1SC1CCN(C(=O)Cc2nn[nH]n2)CC1,0
COC(=O)c1c(C)nn(-c2ccccc2)c1-c1cc(C)on1,0
Cc1cc(C)n(-c2nnc(-c3ccccc3)c(-c3ccccc3)c2-c2ccccc2)n1,0
Cc1n[nH]c(C)c1S(=O)(=O)N1CCCC(COc2ccccc2F)C1 (centres undefined),0
COC(=O)c1cnc(NN2C(=O)CCC2=O)nc1C(F)(F)F,0
COCc1n[nH]c2c1CN(C1CCOCC1)C2,0
CCCc1cnc(N2CCN(C(=O)c3c(-c4ccccc4)noc3C)CC2)nc1,-82
CC[C@@]1(O)C(=O)OCc2c1cc1n(c2=O)Cc2cc3c([N+](=O)[O-])cccc3nc2-1,-80
COc1cc(OC)c(NC(=O)N2CCC3(CC2)Nc2cc(F)ccc2-n2cccc23)cc1Cl,0
O=C1CN(C(=O)CN2CCCC(COc3ccccc3F)C2)c2ccccc2N1 (centres undefined),0
COc1cc(CN(Cc2ccccc2)CC2CCCO2)cc(OC)c1OC (centres undefined),0
c1ccc(Nc2ccc3c(C4CCCN4Cc4cccnc4)nnn3c2)cc1 (centres undefined),0
CC(CC1=CCCN(C)C1)NC(=O)c1ccc2c(c1)OC(F)(F)O2 (centres undefined),0
CC(C)C[C@H](NC(=O)CNC(=O)c1cc(Cl)ccc1Cl)B(O)O,-79
SMILES,Tgondii IFNg
CN(C)C[C@@]12COC[C@@H]1CN(Cc1ccc3c(c1)OCO3)C2,0
CCOc1cc(C(=O)Nc2ccc(Cl)c(-c3nc4ccccc4[nH]3)c2)cc(OCC)c1OCC,-76
CC1=NCCN1S(=O)(=O)c1c(C(C)C)cc(C(C)C)cc1C(C)C,0
Cc1nc(C(F)(F)F)ccc1C(=O)Nc1ccc(S(N)(=O)=O)cc1,0
COc1ccc(C2Sc3ccccc3N=C3c4ccccc4CCC32)cc1 (centres undefined),0
Cc1cc(F)c(Nc2ncnc3cc(OCc4ccccc4)ccc23)cc1O,-77

# Screening results: PubChem BioAssay, Broad Institute
